Assay outcomes deposited in PubChem BioAssay by National Center for Advancing Translational Sciences (NCATS).
In the library only some 9.2% were active in any assay of this set; here they are far more common.
SMN2 splice enh – enhancers of SMN2 splice variant expression | HEK293 SMN2-luciferase splicing reporter, luminescence, 30-36 h | Potency, µM (doses to about 46.1 µM), without a hit: at the top dose activity change, positive = activation, actives largely listed as activators | 210,000 tested, 2.8% active | AID 1458; further: % of control where 0% means no effect; nearly all actives have a fitted effect of over 55% in size
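HEK293 cells carry an SMN2 […]–luciferase reporter in which exon 7 inclusion puts luciferase in frame. Cells were plated 10-12 h before compound addition, then incubated 30-36 h at 37C. ONE-Glo luminescence was read; sodium butyrate at 4.5 mM final served as control.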
ELG1 genotoxic – induces genotoxicity in HEK293T cells with luciferase-tagged ELG1 | HEK293T ELG1-luciferase reporter, luminescence, 16 h | Potency, µM (titrated, usually from 46 µM), for inactives: at the top dose activity change, positive = activation, most hits filed as activators | 330,000 tested, 1.3% active; further: % of control where 0% means no effect; nearly all actives have a fitted effect of over 60% in size
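Step 1: seed 2,000 HEK293T ELG1-luciferase cells per well. Step 2: add compound or DMSO, incubate 16 hr at 37 °C. Step 3: ONE-Glo, 30 min at room temperature, read luminescence.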
ELG1 DNA repair – inhibitors of ELG1-dependent DNA repair in HEK293T cells | HEK293T ELG1-luciferase reporter, luminescence, 16 h; DNA damage induced by 5-fluorouridine | Potency, µM (highest dose often 46.1 µM), for the others: at the highest dose activity change, negative = inhibition, hits mostly inhibitors | 330,000 tested, 2.3% active; further: on the % scale 0 is the no-effect control and ±100 the full control effect; nearly all actives have a fitted effect of over 55% in size
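DMSO vehicle served as the neutral condition. Each well held 2,000 cells given 5-fluorouridine plus compound; after 16 hr at 37 °C/5% CO2, ONE-Glo was added and luciferase measured 30 min later.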
FLuc counter – inhibits or activates purified firefly luciferase, miR-21 counter-screen. purified FLuc, Km substrates, luminescence inhibition. Potency, µM (highest dose often 57.5 µM), for inactives: at the top dose activity change, negative = inhibition, actives largely listed as inhibitors. 360,000 tested, 6.9% active;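 further: plate controls were vehicle for no effect and reference inhibitor for full effect; nearly all actives have a fitted effect of over 55% in size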
Target sequence (P08659 whole entry, looked up): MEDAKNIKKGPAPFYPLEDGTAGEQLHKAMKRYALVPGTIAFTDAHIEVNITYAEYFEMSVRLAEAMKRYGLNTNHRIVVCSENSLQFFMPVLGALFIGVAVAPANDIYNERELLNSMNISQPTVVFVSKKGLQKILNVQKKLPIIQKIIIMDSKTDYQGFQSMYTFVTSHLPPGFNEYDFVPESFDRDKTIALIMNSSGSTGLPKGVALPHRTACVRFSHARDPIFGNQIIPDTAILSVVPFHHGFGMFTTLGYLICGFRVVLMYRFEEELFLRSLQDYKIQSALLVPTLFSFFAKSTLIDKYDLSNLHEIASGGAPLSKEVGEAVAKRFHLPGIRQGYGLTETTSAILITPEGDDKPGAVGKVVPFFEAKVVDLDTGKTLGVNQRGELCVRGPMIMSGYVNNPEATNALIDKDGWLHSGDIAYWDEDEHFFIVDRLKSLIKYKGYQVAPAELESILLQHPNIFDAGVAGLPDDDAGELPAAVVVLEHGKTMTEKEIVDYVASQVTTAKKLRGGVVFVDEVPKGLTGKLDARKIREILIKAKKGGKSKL
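Purified P. pyralis luciferase (10nM final) with 10uM D-luciferin and 10uM ATP (Km levels) in 50mM Tris acetate pH 7.5, 10mM Mg acetate, 0.01% Tween-20, 0.05% BSA; qHTS 6-point titration, ~60 µM downward; luminescence read.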
NPC1 prom act – activators of NPC1 promoter; AID 485313; Potency, µM (doses to about 9.22 µM), for the others: top-dose activation, most hits filed as activators; Huh7 NPC1 promoter luciferase reporter, 24 h; 320,000 tested, 2.4% active; further: % of control where 0% means no effect; nearly all actives have a fitted effect of over 60% in size
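Luciferase expression driven by the NPC1 promoter was measured in stably transfected Huh7 cells after a 24 h compound incubation, using a luciferase reagent and a luminescence read.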
Rab9 promoter act – Rab9 promoter activation. 320,000 tested, 2.8% active. AID 485297. Huh7 Rab9 promoter-luciferase reporter, luminescence, 24 h. Potency, µM (top dose mostly 9.22 µM), without a hit: at the top dose activation, negative = inhibition, actives largely listed as activators; further: % of control where 0% means no effect; nearly all actives have a fitted effect of over 60% in size
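Huh7 cells stably carrying Rab9 promoter–luciferase reporter, plated 1500 cells/well, compound added after 2 h and incubated 24 h at 37 °C; luciferase luminescence then read after 10 min with detection reagent.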
* = called active by the depositor; ? = inconclusive; . = no result given. The call rests on the fitted dose curve; in most records, active means well fitted curve in the direction sought with a large enough effect; inconclusive means small, poorly fitted or top-dose-only effect, or another doubt; inactive means no such curve, though single readings can be large; an effect the other way counts as inactive or inconclusive. Potency means the concentration at half of the fitted maximal effect.

SMILES | SMN2 splice enh | ELG1 genotoxic | ELG1 DNA repair | FLuc counter | NPC1 prom act | Rab9 promoter act
O=C(Nc1ccccc1)Nc1ccc(Cl)c([N+](=O)[O-])c1 | -4% | -11% | ? | 19µM* | 13% | 12%
CN(C)S(=O)(=O)c1cccc(NC(=S)N/N=C/c2cc(Br)ccc2O)c1 | . | 8% | 2.9µM* | 19µM* | -20% | -38%
COC(=O)c1c(NC(=O)c2ccc(OC)cc2OC)sc2c1CCCCC2 | 9% | . | . | 6µM* | . | .
CC(C)=C1SC(N2CCN(Cc3ccccc3)CC2)=NC1=O | 12% | 0% | 3% | -20% | 15% | 28%
Cc1cc(Nc2ccc(Cl)cc2)nc(-c2ccccc2O)n1 | . | -6% | -1% | ? | -2% | 3%
Cc1ccc(C)n1-c1ccc(N2CCOCC2)nc1 | 14µM* | ? | -10% | 3% | 4% | -14%
COc1ccc(-n2cc(CN(C)CCO)c(-c3cccc(F)c3)n2)cc1 | . | ? | ? | 2.1µM* | 0.45µM* | 0.63µM*
CC(=O)Nc1ccc(SCc2csc(C)n2)cc1 | . | 13% | 14% | -5% | 14% | 19%
Cc1ccc(-c2nc(-c3ccccc3)no2)cc1 | 8% | 0.65µM* | ? | 0.21µM* | 1µM* | 1.3µM*
CCOC(=O)C(=CNc1ccccc1Cl)C(=O)OCC | . | -2% | -9% | -7% | 0% | -2%
CC1=NN(C(N)=S)C(=O)C1N=Nc1c(C)cc(C)cc1C (centres undefined) | -26% | ? | 27% | ? | -1% | 26%
COc1ccccc1C(=O)COC(=O)COc1cccc2c1OC(C)(C)C2 | . | 9.2µM* | ? | 4.8µM* | 2µM* | 2.5µM*
COC(=O)c1ccc(COc2ccc(C)c(C)c2)o1 | . | ? | ? | ? | 1.4µM* | 1.6µM*
COc1cc(OC)c(NS(=O)(=O)c2c(C(=O)N3CCCCCC3)c(C)n(C)c2C)cc1Cl | . | . | . | -8% | . | .
N#C/C(=C/c1ccc(N2CCOCC2)o1)C(=O)NC1CCCCC1 | . | 3% | -4% | 12µM* | 3% | 24%
CCc1cccc(NC(=O)CSc2nnc(-c3cc4occc4n3C)n2-c2ccccc2C)c1 | . | . | . | -11% | . | .
O=C(/C=C/c1cccc(Oc2ccccc2)c1)N1CCOCC1 | . | ? | ? | 15µM* | ? | 1.6µM*
COc1ccc(/C=C/C(=O)OCC(=O)Nc2ccc(Cl)c(S(=O)(=O)N(C)C)c2)cc1OC | -1% | 9% | ? | 24µM* | -5% | -2%
O=C1OC2(CCCC2)OC(=O)C1=Cc1c[nH]c2ccccc12 | . | ? | ? | -5% | 1.1µM* | 0.89µM*
O=C1/C(=C/c2ccc(O)c(O)c2)Oc2cc(O)ccc21 | . | 15µM* | ? | 15µM* | ? | 20%
C=CCOC(=O)C(C#N)c1nc2ccccc2nc1N1CCN(Cc2ccc3c(c2)OCO3)CC1 (centres undefined) | ? | -7% | 16µM* | 0% | 0% | -4%
CN1CCc2c(sc(NC(=O)C3COc4ccccc4O3)c2C(N)=O)C1 (centres undefined) | . | 23µM* | ? | -11% | ? | ?
CCOC(=O)N/N=C/c1c(C)nn(-c2ccccc2Cl)c1Cl | 13µM* | ? | ? | 9.5µM* | ? | ?
O=C(NCc1cccc(F)c1)c1ccc(-n2cnc3cccnc32)cc1 | . | . | . | -6% | . | .
O=C(CSc1ccc(Cl)cc1)N1N=CCC1c1ccccc1 (centres undefined) | . | 0% | 0% | -14% | -3% | 3%
SMILES | SMN2 splice enh | ELG1 genotoxic | ELG1 DNA repair | FLuc counter | NPC1 prom act | Rab9 promoter act
COc1ccc(N=C2S/C(=C\c3cc(C)n(C)c3C)C(=O)N2CC(C)C)cc1 | -3% | -5% | ? | -4% | 0% | -2%
Cc1cc(C)cc(-c2nc(-c3ccncc3)no2)c1 | -18% | 21µM* | ? | 11µM* | ? | ?
COc1cccc(/C=N/NC(=O)c2ccc(=O)[nH]n2)c1O | . | 10% | -23% | 3.4µM* | 0% | -7%
COc1ccc(NC(=O)CSc2nc(-c3ccccc3)nc3c2Cc2c(CO)cnc(C)c2O3)cc1Cl | . | . | . | -2% | . | .
CCn1cc(C(=O)NCC(C)C)c(=O)c2cc(F)c(N3CCN(C(=O)c4ccco4)CC3)cc21 | . | -9% | -1% | -1% | -3% | -6%
O=C(O)CCCC(=O)Nc1cccc(-c2nc3ccccc3[nH]2)c1 | -3% | 0% | 0% | 12µM* | -2% | 1%
CCCSCCCNC(=O)C1CCN(c2nn3cc(-c4ccc(F)cc4)nc3s2)CC1 | . | . | . | -7% | . | .
Cc1nc(NCC2CCCO2)c2nnn(Cc3ccccc3)c2n1 (centres undefined) | -13% | 1% | -21% | 1% | 9% | 2%
CCC(=O)N(C1=C(NC(C)C)C(=O)c2ccccc2C1=O)C(C)C | . | -9% | ? | -3% | 1% | -5%
COc1ccccc1C(=O)NCCCNc1ccc([N+](=O)[O-])cc1 | -5% | -4% | -18% | -3% | 1% | -7%
O=C(/C=C/c1cccs1)N1CCN(c2ccccc2F)CC1 | 10% | 6% | ? | -13% | -3% | -4%
CCOC(=O)C1(CCOC)CCN(Cc2nc(C(C)C)cs2)CC1 | . | 5% | 14% | -6% | 5% | 29%
Cc1cc(NC(=O)c2cccc(S(=O)(=O)N3CCC(C)CC3)c2)no1 | . | -5% | -17% | -1% | 1% | 0%
CN(C)c1ccc(C(CNC(=O)c2ccccc2)N2CCc3ccccc32)cc1 (centres undefined) | . | . | . | -7% | . | .
COC(=O)c1cc(NC(=O)c2cc(-c3ccc(OC)cc3)oc2C(F)(F)F)ccc1N1CCOCC1 | . | -11% | 23µM* | ? | -1% | -5%
Cc1ccc(NC(=O)c2cccc(OCc3c(C)noc3C)c2)cc1 | -5% | 3% | 18% | 24µM* | 9% | 1%
CCOc1ccc(CCNC(=O)c2cc3ccccn3n2)cc1OCC | -32% | -7% | ? | -2% | 0% | 0%
COC(=O)c1c(NC(=O)c2ccco2)sc2c1CC(C)(C)NC2(C)C | . | -11% | 9.2µM* | -2% | 0% | 2%
CCOC(=O)c1ccc(-c2nnc(-c3ccc(Cl)cc3Cl)o2)cc1 | 3.5µM* | 16% | ? | 3% | 0.63µM* | 0.5µM*
Cc1ccc(C)c(-n2[nH]c3c4c(ccc3c2=O)C(=O)c2ccccc2C4=O)c1 | -21% | -7% | -5% | 15µM* | 1% | 7%
COCCNc1ccc(-c2nc(-c3ccco3)no2)cc1[N+](=O)[O-] | . | . | . | -15% | . | .
CCn1cc(C(=O)N(C)Cc2ccccc2)c(=O)c2cc(S(=O)(=O)N3CCc4ccccc4C3)ccc21 | 12% | . | . | -12% | . | .
Cc1ccc(S(=O)(=O)Nc2ccc3c(c2)n(C)c(=O)n3C)cc1 | . | ? | ? | 3% | -4% | 7%
